# Measurements reported in PubChem BioAssay (Tox21).
# Values without a mark were called inactive. The call rests on the fitted dose curve; in most records, active means well fitted curve in the direction sought with a large enough effect in the repeat runs; inconclusive means weak or mixed curves; inactive means flat fitted curve, though single readings scatter.
# Experiment: qHTS assay to test for compound auto fluorescence at 460 nm (blue) in HepG2 cells (AID 720687)
# Settings: autofluorescence 405/460 nm, 1 h; series mostly up to 91.3 µM; fluorescence, % of fluorescent control: at the top concentration
# Excerpt: U.S. Tox21 Program National Center for Advancing Translational Sciences [NCATS] NIH Chemical Genomics Center [NCGC] U.S. Environmental Protection Agency [EPA] National Institutes of Environmental Health Sciences [NIEHS] National Toxicology Program [NTP] U.S. Food and Drug Administration [FDA] Tox21 Assay Overview: Compound auto fluorescence often interferes with screening of the compound library against various biological targets and signaling pathways. Some of these compounds may have fluorophoric properties. Such properties may interfere with the assay outputs resulting in false positives and/or negatives. To decrease such complications and ensure the compound activities are relevant in terms of biological response, the Tox21 10K compound library was screened for auto fluorescence. From the fluorophores used as reporter signals in our screening assays, the auto fluorescence equivalencies of compounds against three fluorophores have been evaluated: Triamterene, Fluorescein and Rose Bengal sodium for blue, green and red fluorescence, respectively. The fluorescence intensities were measured using Excitation/Emission wavelengths at 405/460nm, 485/535nm and 540/590nm for blue, green and red labels, respectively. This assay includes the blue fluorescence data.
# Tox21 Assay Protocol Summary: 2,000 HepG2 cells in 5 uL of culture medium (MEM containing 10% FBS) per well were dispensed into black wall/clear bottom 1536-well plates using a Multidrop Combi Dispenser (ThermoFisher Scientific, Waltham, MA). The assay plates were incubated overnight at 37 C to allow cell attachment to the well bottom, followed by the transfer of 23 nL compound or DMSO vehicle by a pintool work station (Kalypsys , San Diego, CA). After the assay plates were incubated for 1 hr at 37 C and 5% CO2, fluorescence intensities in the assay plates were measured by an Envision (PerkinElmer, Shelton, CT) plate reader using three labels for measuring blue, green and red fluorescence at […] 460, 535 and 590 nm respectively.
# On the % scale 0 is the no-effect control and ±100 the full control effect.
row,Structure (SMILES),"fluorescence, % of fluorescent control"
1,CCSC(=O)N(CC)CC,-0.106%
2,Cc1ccc2c(c1[N+](=O)[O-])C(=O)c1ccccc1C2=O,-0.115% [at 46 µM]
3,CN1C(CSCC(F)(F)F)Nc2cc(Cl)c(S(N)(=O)=O)cc2S1(=O)=O (stereo not given),0.0281% [at 46 µM]
4,O=C(O)CO,-0.0646%
5,CCCOC(=O)c1c(Cl)c(Cl)c(Cl)c(Cl)c1C(=O)OCCC,0.0026%
6,CCOCCC(=O)OCC,-0.0139% [at 95.7 µM]
7,O[C@@H](CNC[C@H](O)[C@H]1CCc2cc(F)ccc2O1)[C@@H]1CCc2cc(F)ccc2O1,-0.111% [at 46 µM]
8,Nc1ccc(F)cc1,0.0139% [at 95.7 µM]
9,CC(=O)OC(C)C[N+](C)(C)C (stereo not given),-0.0338% [at 18.6 µM]
10,O=S(=O)(Cl)c1c(Cl)cccc1Cl,0.399%
11,CCO[Si](C)(CCCOCC1CO1)OCC (stereo not given),0.0769%
12,O=C(O)CNC(=O)c1ccccc1I,-0.0237% [at 46 µM]
13,CCCCCCCCCCCCCCCC(=O)OCC,0.0672%
14,CC1C(C)(C)C2=C(C(=O)CCC2)C1(C)C (stereo not given),-0.165%
15,CC(C)(O)c1coc(S(=O)(=O)NC(=O)Nc2c3c(cc4c2CCC4)CCC3)c1,-0.341%
16,COc1ccc(N)c([N+](=O)[O-])c1,-0.0504%
17,Cc1cccc(C)c1NC(=O)c1cc(S(N)(=O)=O)c(Cl)cc1O,-0.0293% [at 46 µM]
18,CC12CC3CC(C)(C1)CC(N)(C3)C2,0.0524% [at 46 µM]
19,CCCCCCCC(=O)OCCCCCC,-0.07%
20,CS(=O)(=O)c1ccc([C@@H](C[C@H]2CCC(=O)C2)C(=O)Nc2cnccn2)cc1Cl,-0.0138%

row,Structure (SMILES),"fluorescence, % of fluorescent control"
1,CC1CCC(C(C)CS)CC1S (stereo not given),0.167%
2,CC(C)(C(=O)c1cccnc1)c1cccnc1,-0.0372% [at 18.6 µM]
3,CN(C)CC/C=C1\c2ccccc2Sc2ccc(Cl)cc21,0.0117% [at 46 µM]
4,CC(C)CC(O)CC(C)C,0.14%
5,C1=CCC2CC=CC2C1 (stereo not given),-0.0658%
6,O=C(Oc1ccccc1)c1ccc2ccccc2c1O,-0.0017%
7,SCCc1cnccn1,-0.0281%
8,Cc1cccc2sc(N)nc12,-0.0095% [at 95.7 µM]
9,O=C1OC(=O)c2c(Br)c(Br)c(Br)c(Br)c21,0.0165%
10,CC(C)COC(=O)c1ccc(O)cc1,0.0104%
11,CC(=O)OCC1=C(C(=O)O)N2C(=O)[C@@H](NC(=O)CSc3ccncc3)[C@H]2SC1,0.0274% [at 46 µM]
12,CC(=O)OCC(=O)[C@@]1(OC(C)=O)[C@@H](C)C[C@H]2[C@@H]3C[C@H](F)C4=CC(=O)C=C[C@]4(C)[C@@]3(F)[C@@H](O)C[C@@]21C,-0.0135% [at 46 µM]
13,COc1ccc(C)cc1,-0.0027%
14,O=C(c1ccccc1)C1CCC1,-0.0645%
15,C/C(C=O)=C\c1ccccc1,-0.0157%
16,COC1CCC=CO1 (stereo not given),0.0474%
17,CC(C)C(=O)OCCOc1ccccc1,-0.174%
18,CC(C)(C)C1(CCc2ccc(Cl)cc2)CO1 (stereo not given),0.0349%
19,CCCCCCC(O)CCCCCCCCCCC(=O)OC (stereo not given),0.0031%
20,CC(C)c1ccc(C#N)cc1,-0.0097%
